According to PubChem BioAssay AID652106 (National Center for Advancing Translational Sciences (NCATS), 2013):
Among all 370,000 compounds or so, about 500 (0.14%) were called active. Roughly 2% stayed inconclusive and do not appear here. The call rests on the fitted dose curve; in most records, active means well fitted activation curve with a large enough effect; inconclusive means small, poorly fitted or top-dose-only effect; inactive means no such curve, though single readings can be large or run the other way. Only a selection was taken, and actives are over-represented in it overall.

test: qHTS of alpha-syn Inhibitors; details: Yeast expressing alpha-synuclein, BacTiter-Glo, 24 h; Potency: growth rescue; series mostly up to 46.1 µM; growth rescue (activation): at the top concentration; further: nearly all actives have a fitted effect of over 65% in size; on growth rescue (activation): % of control where 0% means no effect
Description: The goal of this project is to identify new chemical probes capable of reversing the toxicity associated with the Parkinson disease-related protein, alpha-synuclein. Compounds will be selected on their ability to restore growth in yeast cells expressing toxic levels of alpha-synuclein. These compounds will provide a complementary approach to deciphering the tangled mechanisms of toxicity and protection that we have uncovered through genome-wide genetic screens and are beginning to uncover in a large-scale proteomics analysis with mass spectroscopy. To this end, a miniaturized assay was developed to be screened against the Molecular Libraries Small Molecule Repository (MLSMR) to discover alpha-synuclein inhibitors. Please note that in the set-up this yeast-based assay compounds that inhibit as alpha-syn, have a read-out as activators. NIH Chemical Genomics Center [NCGC] NIH Molecular Libraries Probe Centers Network [MLPCN] MLPCN Grant: NS060957 Assay Submitter (PI): Susan Lindquist, Whitehead Institute/MIT
Dispense 2.5 microL yeast galactose medium per 1536-well plate, pin compound, dispense 2.5 microL alpha-synuclein expressing yeast in galactose medium at OD600=0.02 (pregrown in raffinose medium to mid-log phase) per well, incubate for 24 hr at 30 deg C, and cell growth will be measured using 5 microL of Bactiter/Glo reagent to entire plate and read using Luminescence Protocol in ViewLux.
Potency means the concentration at half of the fitted maximal effect.

SMILES | growth rescue (activation) | Potency
CCN1CCN(C(=O)C2(NC(=O)Nc3cccc(F)c3)CCCCC2)CC1 | 1.94% (inactive) | 
CS(=O)c1ccc(/C=C2\C=Cc3ccccc32)cc1 (centres undefined) | -12.1% (inactive) | 
Cc1ccc(S(=O)(=O)N2CCN(c3nc(-n4cnc5ccccc54)nc4ccccc34)CC2)cc1 | -3.83% (inactive) | 
Cc1ccc(C=O)cc1Cl | -0.134% (inactive) | 
O=C(Nc1nnc(C2COc3ccccc3O2)o1)c1ccc(F)cc1 (centres undefined) |  | 17.8 µM (active)
CC1COc2ccccc2N1C(=O)c1ccc(F)cc1 (centres undefined) | -2.44% (inactive) | 
Cc1cccc(Nc2nc(C)nc(N)c2S(=O)(=O)c2ccccc2)c1 | -3.96% (inactive) | 
O=C(Nc1cnccn1)c1cccnc1 | -2.07% (inactive) | 
Cc1ccc(C)c(N2CCN(C(=O)Cn3ncn4cccc4c3=O)CC2)c1 | 11.2% (inactive) | 
O=[N+]([O-])c1ccc(S(=O)(=O)N2CCN(c3nc(-c4ccccc4)nc4ccccc34)CC2)cc1 | -0.492% (inactive) | 
CCOC(=O)c1ccc(NC(=O)C2CCN(S(=O)(=O)c3ccc4c(c3)CCCC(=O)N4)CC2)cc1 | 1.19% (inactive) | 
CCOc1cc(C(=O)Nc2nnc3n2CCS3)cc(OCC)c1OCC | 0.0761% (inactive) | 
C/C(=N\NC(=O)c1cccc([N+](=O)[O-])c1)c1cccnc1 | -5.46% (inactive) | 
O=C(O)c1c(Br)c(Br)c(Br)c(Br)c1C1c2ccc(O)cc2Oc2cc(O)ccc21 | -15.4% (inactive) | 
CCC(CC)C(=O)N1CCc2cc(OC)c(OC)cc2C1COc1ccc(F)cc1 (centres undefined) | 24.2% (inactive) | 
COc1cc(OC)c(OC)cc1/C=C1\C=Cc2ccccc21 | -1.18% (inactive) | 
CN(N=O)c1ccc(C=C2c3ccccc3-c3ccccc32)cc1 | 9.48% (inactive) | 
S=c1[nH]c(=S)c2n[nH]nc2[nH]1 | 7.28% (inactive) | 
CN(C)CCCn1c(-c2ccc(Cl)cc2)csc1=Nc1ccccc1 | 6.74% (inactive) | 
CCN(CC)c1ccc(/C=C/c2c(C)cnc3ccc(C)cc23)cc1 | 1.75% (inactive) | 
CN(O)C(=S)c1ccccc1 |  | 3.55 µM (active)
CN1CC[C@H](c2c(O)cc(O)c3c(=O)cc(-c4ccccc4Cl)oc23)[C@H](O)C1 | -8.77% (inactive) | 
CCOc1ccc(NC(=O)CSc2nnc3c(n2)[nH]c2ccc(S(=O)(=O)N4CCOCC4)cc23)cc1 | 3.54% (inactive) | 
O=C(COc1ccccc1C(=O)Nc1ccccc1)Nc1cccc(F)c1 | 3.75% (inactive) | 
O=[N+]([O-])c1ccc(/C=C/c2ccc3cccnc3c2)cc1 | -5.64% (inactive) | 

SMILES | growth rescue (activation) | Potency
CC(C)c1cccc(C(C)C)c1Nc1cn[nH]c1 |  | 3.98 µM (active)
CC(C)(C)OC(=O)N1CCC(c2c(C(=O)Nc3ccc4c(c3)OCO4)cnn2-c2ccccc2)CC1 | -1.74% (inactive) | 
O=C1CSC2(C(=O)N(Cc3ccccc3)c3ccccc32)N1c1cccc(F)c1 (centres undefined) | 2.88% (inactive) | 
CC1(C)C=Cc2c(ccc(C(=O)/C=C/c3ccccc3)c2O)O1 | -22.1% (inactive) | 
O=C(Nc1cccc2c1CCCC2)c1ccc(F)cc1 | -1.88% (inactive) | 
CC(C)(C(=O)NO)c1ccccc1 | 1.69% (inactive) | 
CN(C)c1ccc(/C=C2\C=Cc3ccccc32)cc1Br | 1.91% (inactive) | 
O=C(COc1ccccc1)Nc1nonc1NC(=O)COc1ccccc1 | 1.28% (inactive) | 
CN(C(=N)N)c1ccc(/C=C2\C=Cc3ccccc32)cc1 | -8.43% (inactive) | 
CN(C)c1ccc(/C=N\Nc2ccc([N+](=O)[O-])cc2[N+](=O)[O-])cc1Cl | -2.4% (inactive) | 
Oc1ccccc1-c1nc2ccc(Cl)cn2c1Nc1ccc2c(c1)OCCO2 | -2.55% (inactive) | 
COCc1cccc(-c2csc(C(O)c3ccc(F)cc3)n2)c1 (centres undefined) | 2.1% (inactive) | 
CCOc1ccccc1C(=O)NC1(C(F)(F)F)NC(=O)N(CCc2ccc(OC)c(OC)c2)C1=O (centres undefined) | 0.914% (inactive) | 
Cc1[nH]c2ccccc2c1C(=O)C(=O)N(C)c1ccccc1 | 3.32% (inactive) | 
O=C(Nc1ccccc1)c1ccccc1OCc1ccccc1 | -2.7% (inactive) | 
CC(=O)NC(=S)NNC(=O)c1ccc(Br)cc1 |  | 12.6 µM (active)
ClC/C=C/C[n+]1ccccc1Cl | 10.5% (inactive) | 
COc1cc(C(CC(=O)NCCC(C)C)N2Cc3ccccc3C2=O)cc(OC)c1OC (centres undefined) | -3.19% (inactive) | 
O=C(CCS(=O)(=O)c1ccc2c(c1)NC(=O)CO2)Nc1cccc(C(F)(F)F)c1 | -5.78% (inactive) | 
Cc1ccc(C(CNC(=O)Nc2ccccc2)N2CCN(C)CC2)cc1 (centres undefined) | -4.76% (inactive) | 
COc1ccc(/C=C/c2ccnc3ccccc23)cc1OC | -1.22% (inactive) | 
CN(C)c1ccc(C=Nc2ccc(/C=C/c3ccnc4ccccc34)cc2)cc1 | -4.02% (inactive) | 
Cc1ccc(C)c(N2CCN(C(=O)CCc3nc(-c4cccc(C(F)(F)F)c4)no3)CC2)c1 | 8.68% (inactive) | 
CN(C)c1ccnc2sc(C(=O)c3ccccc3)c(N)c12 |  | 25.1 µM (active)
COc1ccc(CN(Cc2ccccc2)C(=O)c2ccc(O)cc2)cc1COc1ccc(NC(C)=O)cc1 | -0.0331% (inactive) | 

SMILES | growth rescue (activation) | Potency
COc1ccc(-c2c(C)c3ccc(O)c(CN4CCCC4)c3oc2=O)cc1OC | -5.54% (inactive) | 
O=C1OCCN1C(=O)[C@H]1[C@H](c2ccc(Cl)cc2)C(c2cccc(Cl)c2)=NN1c1ccc(Br)cc1 | 4.33% (inactive) | 
COc1ccc(C(O)c2nc(-c3ccc4c(c3)OCO4)cs2)cc1 (centres undefined) |  | 22.4 µM (active)
O=C(c1cnn2c1NC(=C1CC1)C=C2C(F)F)N1CCc2ccccc2C1 | 2.26% (inactive) | 
Cc1cccc(NC(=O)COC(=O)c2ccccc2OCc2cccc(Br)c2)c1 | -17.1% (inactive) | 
Oc1ccc(N=Nc2nccs2)c(O)c1 |  | 2.24 µM (active)
SCc1nc2ccc(Cl)cc2[nH]1 | -7.18% (inactive) | 
O=C1OCCN1C(=O)[C@H]1[C@H](c2ccccc2)C(c2ccc(F)cc2)=NN1c1ccccc1 | 16% (inactive) | 
CCOC(=O)Cn1c(=O)n(C2CCCCC2)c2nc(-c3cccc(OC)c3)nc(C(N)=O)c21 | -7.15% (inactive) | 
CC1CCN(S(=O)(=O)c2ccc3c(c2)N(CC(=O)NCc2ccccc2Cl)C(=O)CO3)CC1 | 0.592% (inactive) | 
C=C1C=C(C)n2ncc(C(=O)Nc3ccccc3O)c2N1 | -8.64% (inactive) | 
O=[N+]([O-])c1ccc2c(c1)Nc1nc3ccccc3nc1N2 |  | 3.55 µM (active)
CC1(C)Cc2ccccc2-c2c[nH]c(=O)n21 | -0.0221% (inactive) | 
CCc1sc(C(=O)N2CCN(CC(=O)Nc3cccc(F)c3)CC2)cc1C |  | 25.1 µM (active)
COc1ccc(N2CCN(S(=O)(=O)c3ccc(-c4coc(C)n4)cc3)CC2)cc1 | 0.286% (inactive) | 
CCN(CC)c1ccc(S(=O)(=O)N2CCCCC2)cc1NC(=O)C1=COCCO1 | -5.82% (inactive) | 
O=C(CN1C(=O)COc2ccc(S(=O)(=O)N3CCOCC3)cc21)N1CCN(c2cccc(Cl)c2)CC1 | -2.18% (inactive) | 
CC1(C)CC(=O)c2cc(C(=O)NCc3ccccc3)c(=O)[nH]c2C1 | -0.274% (inactive) | 
NS(=O)(=O)c1ccc(NC(=O)CSc2nnc3c(n2)[nH]c2ccccc23)cc1 | -9.09% (inactive) | 
CCN(CC)c1nc(C#N)nc(OC)n1 | 13.6% (inactive) | 
Cc1ccc(-c2nc(=N)sn2Cc2ccccc2)cc1 | -55.8% (inactive) | 
COc1ccc(CNC(=O)CSc2nc3ccccc3nc2Cc2ccccc2)cc1 | 0.505% (inactive) | 
CCc1ccccc1NC(=O)/C(=C/c1ccccc1)c1ccccc1 | -9.72% (inactive) | 
CC(C)(C)c1ccc(C(=O)C[n+]2cccc3cc(Cl)ccc32)cc1 | -0.379% (inactive) | 
CCC(C)N(c1ccc(/C=C/c2ccnc3ccccc23)cc1)C(C)CC (centres undefined) | 0.324% (inactive) | 

SMILES | growth rescue (activation) | Potency
O=C(O)C1=C/C(=C/C=[N+]2c3cc(O)c(O[C@H]4OC(CO)[C@@H](O)[C@@H](O)[C@@H]4O)cc3C[C@@H]2C(=O)[O-])C[C@H](C(=O)O)N1 (some centres undefined) | 2.51% (inactive) | 
CCOC(=O)c1c(-c2ccc(OC)cc2)oc2ccc(OCc3ccc(C(=O)OC)cc3)cc12 | -1.02% (inactive) | 
CCOc1n[nH]c(-c2ccccc2)n1 | -3.49% (inactive) | 
CC(=O)c1cccc(-c2ccc(CN3C(CC(C)C)C(=O)N(Cc4cn(CC5CCCCC5)nn4)CCS3(=O)=O)cc2)c1 (centres undefined) | -12.8% (inactive) | 
CN(C)c1ccc(/C=C/c2sc3ccccc3[n+]2C)cc1 | -60.2% (inactive) | 
CC(=O)N1CCN(CC(=O)Nc2ccc(C)c(F)c2)CC1 | -0.609% (inactive) | 
CCOC(=O)/C(=C\c1ccc([N+](=O)[O-])cc1)C(=O)c1cc(C(C)=O)c(Nc2ccccc2)s1 | -0.118% (inactive) | 
Nc1ccc(/C=C/c2ccnc3ccccc23)c([N+](=O)[O-])c1 | -0.106% (inactive) | 
O=c1cc(-c2ccccc2)[nH]c2nc(Cl)ccc12 | -11.3% (inactive) | 
CC1CC2C3CCC4=CC(=O)C=C[C@]4(C)[C@@]3(F)[C@@H](O)C[C@]2(C)[C@@]1(O)C(=O)CO (some centres undefined) | 0.504% (inactive) | 
CC(C)CC(COCc1ccc(Cl)cc1)N1CCN(C(=O)c2ccc(C(F)(F)F)cc2)CCC1=O (centres undefined) | 8.14% (inactive) | 
COc1cccc(C(=O)c2sc3nc(-c4ccccc4)cc(C(F)(F)F)c3c2N)c1 | 11.7% (inactive) | 
COc1ccc(CN2CCc3nc(Nc4ccccc4)ncc3C2)c(OC)c1OC | -2.21% (inactive) | 
COc1cc2nc(N3CCCN(C)CC3)nc(NC3CC3)c2cc1OC | -3.48% (inactive) | 
Cc1c(NS(=O)(=O)c2ccc(Cl)cc2)c(=O)n(-c2ccccc2)n1C | -6.56% (inactive) | 
CSc1n[nH]c(-c2ccco2)n1 | -0.537% (inactive) | 
O=C(CSc1ncc(CO)n1Cc1ccc(Cl)cc1)NCc1ccc(F)cc1 | 0.867% (inactive) | 
Cc1cccc(N(C)C(=O)CS(=O)(=O)c2cccc3nsnc23)c1 | 0.638% (inactive) | 
COc1ccc(OC)c(NC(=O)C2CCCN(S(=O)(=O)c3ccc4c(c3)CCCC(=O)N4)C2)c1 (centres undefined) | -3.73% (inactive) | 
CCC(C)NC(=O)c1cc(Cl)ccc1OC (centres undefined) | -4.51% (inactive) | 
COc1ccc(-c2ccc(CN3C(CC(C)C)C(=O)N(Cc4cn(CC5CCCCC5)nn4)CCS3(=O)=O)cc2)cn1 (centres undefined) | 5.71% (inactive) | 
COc1ccc(Cl)cc1C(=O)NNC(=S)NC(=O)/C=C/c1ccco1 |  | 3.55 µM (active)
CCCSc1nc2sc3c(c2c(=O)n1-c1cccc(Br)c1)CC(C)(C)OC3 | -13.4% (inactive) | 
COc1ccc(OC)c(Nc2nc(-c3ccc(O)c(O)c3)cs2)c1 |  | 11.2 µM (active)
